Test results from PubChem BioAssay AID1554 (Broad Institute, 2009).
In all, about 300,000 compounds went through this assay and about 520 (0.17%) were called active. Cut-off read from the data, not from the text of the source: active = inhibition above about 50%; inconclusive = no clear call, values can overlap the other calls; inactive = below that. For the sample, actives were picked, then their nearest neighbours and some compounds at random.

Assay: PubChem AID 1554
Settings: BJeLR (HRASV12) viability, CellTiter-Glo ATP luminescence, 48 h; active compounds read high; concentration not given here
In the case of `CCOc1c(N2CCCCC2)c(=O)c1=O`, the inhibition is reported as 5.32% (inactive).
With `COc1ccccc1CCC(=O)OCC(=O)N1CCN(S(=O)(=O)c2ccc(C)cc2C)CC1` the inhibition was -5.89% (inactive).
With `CCOC(=O)C1CCCN(S(=O)(=O)c2ccc3c(c2)C(C)(C)C(=O)N3C)C1` (stereo not given) the inhibition was -8.48% (inactive).
In the case of `COC(=O)c1ccc(OCC(O)CN(CCO)CC(O)Cn2ccc3ccccc32)cc1` (stereo not given), the inhibition is reported as 1.45% (inactive).
For `COc1ccc(CCNC(=O)COC(=O)Cc2cc(OC)c(OC)c(OC)c2)cc1`, the inhibition was 0.941% (inactive).
In the case of `COc1ccccc1C(=O)NCCn1cc(SCC(=O)NCc2ccco2)c2ccccc21`, the inhibition is reported as -1.46% (inactive).
For `COc1cc(OC)cc(C(=O)N[C@H](C(=O)Nc2nc3ccccc3[nH]2)C(C)C)c1`, the inhibition was 50.8% (active).
With `COc1ccc2c(c1)N(C)/C(=C1/SC(=S)N(NC(C)=O)C1=O)S2` the inhibition was 1.69% (inactive).
In the case of `Brc1ccc2c(c1)[C@H]1OCC[C@H]1[C@@H](c1cccs1)N2`, the inhibition is reported as 10.2% (inactive).
For `O=S(=O)(Cc1noc(-c2ccc(OC(F)(F)F)cc2)n1)c1ccc(F)cc1`, the inhibition was -11.6% (inactive).
In the case of `CC(=O)N1CCN(c2ccc(NCc3ccc(C(C)C)cc3)cc2)CC1`, the inhibition is reported as -2.24% (inactive).
With `CCN1C(=O)[C@@H]2[C@@H](c3ccc(-c4ccccc4)cc3)N3CCCC[C@@]3(C(=O)OC)[C@@H]2C1=O` the inhibition was 6.3% (inactive).
In the case of `Cc1ccc2[nH]c(=O)c(CN3CCCCC3)c(-c3ccccc3)c2c1`, the inhibition is reported as 4.95% (inactive).
In the case of `O=[N+]([O-])c1cc(Br)c(O)c(/C=N/Nc2nc3ccccc3s2)c1`, the inhibition is reported as 7.46% (inactive).
With `CCCc1cc(=O)[nH]c(SCC(=O)c2cc(C)n(CCC)c2C)n1` the inhibition was 0.606% (inactive).
For `CCCn1c(=N)n(CC(=O)c2ccc(Cl)c(Cl)c2)c2ccccc21`, the inhibition was 3.45% (inactive).
For `COC(=O)CN1C(=O)C(C)(C)Oc2ccc(C(=O)Nc3cccc(OC)c3)cc21`, the inhibition was -4.31% (inactive).
In the case of `COc1cc(NS(=O)(=O)c2ccc(NC(=S)NC(=O)c3ccc(Br)cc3)cc2)ncn1`, the inhibition is reported as -4.7% (inactive).
For `COc1ccc(C(=O)O)cc1S(=O)(=O)NCc1cccnc1`, the inhibition was 4.17% (inactive).
For `CC1CN(C2CCN(C(=O)COc3ccccc3)CC2)CC(C)O1` (stereo not given), the inhibition was -0.241% (inactive).
